Laboratory results reported in PubChem BioAssay AID648 (SRMLSC, 2007).
The campaign covered roughly 86,000 compounds. About 920 (1.1%) were called active. The sample holds actives, similar compounds and a random draw of the others, so the mix is not that of the screen. Values without a mark were called inactive.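 How the source made its calls: active means viability at or below 30%; inactive means viability above 30%.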

Assay: inhibitors of HUVEC proliferation, primary screen, cell-based, 384-well (AID 648);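 further: 100% = median luminescence of DMSO-only cell control wells on each plate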
Details: CellTiter-Glo luminescence, 72 h, hits give low values, screened at 10 µM (by protocol)
In the case of `COc1ccc(Cl)cc1C(=O)NCC#N`, the viability is reported as 91.6%. For `COC(=O)C1C(=O)NCC1c1ccc(OC)cc1` (stereo not drawn), the viability was 93.7%. With `O=C(Nc1ccc2oc(-c3ccc4ccccc4c3)nc2c1)c1cccs1` the viability was 22% (active). `COC(=O)c1ccc(CSc2nnc(NC(C)C)s2)cc1` gave a viability of 96.9%. With `O=C1c2ccccc2C(=O)N1CCCc1nc(-c2ccccc2)no1` the viability was 111%. For `COC(=O)c1[nH]c2ccc(Br)cc2c1NC(=O)Oc1ccccc1`, the viability was 86.1%. Work on `CCn1nnnc1SCC(=O)c1ccc(C)cc1C` yielded a viability of 92.1%. In the case of `O=C(c1cccc(C(=O)N2CCN(c3ccc(F)cc3)CC2)c1)N1CCN(c2ccc(F)cc2)CC1`, the viability is reported as 92.2%. In the case of `Cc1ccc(-c2csc(SCC(=O)Nc3cc(C)on3)n2)cc1`, the viability is reported as 100%. With `CCC(=O)Nc1sc(C(=O)N2CCCCC2)c(C)c1C#N` the viability was 98.7%. With `Cc1sc2nc(SCC(N)=O)n(C)c(=O)c2c1C` the viability was 98.6%. For `CCCCc1nnc(NC(=O)CS(=O)(=O)Cc2ccccc2)s1`, the viability was 107%. With `COc1ccc(-n2c(SCC(=O)Nc3sc4c(c3C#N)CCCC4)nnc2-c2ccc(O)cc2)cc1` the viability was 3.66% (active). `Cc1ccc(C(=O)NCC2CCCO2)o1` (stereo not drawn) gave a viability of 106%. For `Cc1cc(N)n2nc(-c3ccc(C(C)(C)C)cc3)cc2n1`, the viability was 24.9% (active). For `Cc1ccc(NC(=S)NC(NC(=O)Cc2cccc3ccccc23)C(Cl)(Cl)Cl)cc1` (stereo not drawn), the viability was 4.6% (active). In the case of `O=C(O)[C@@H]1CCCN1c1ncnc2sc3c(c12)CCC3`, the viability is reported as 99%. With `Cc1ccccc1N1CCN(CCCOc2ccc3c(C)cc(=O)oc3c2)CC1` the viability was 25.2% (active). In the case of `COc1cccc(NC(=O)Cc2ccc(C)cc2)c1`, the viability is reported as 95.9%. For `COCCNc1nc(-n2nc(C)cc2C)nc2sc3c(c12)CCCC3`, the viability was 78%. With `O=C(O)CSc1nccn1-c1cccc(Cl)c1` the viability was 105%. `CCC1(CC)Cc2ccccc2-c2nc3ccccc3c(=O)n21` showed a viability of 102%. For `COC(=O)c1sc(=S)n(-c2ccc(Cl)cc2)c1C`, the viability was 90%. In the case of `COc1ccc(-c2cc(C)nc3nc(N)nn23)cc1`, the viability is reported as 86.4%. Work on `COc1ccc([N+](=O)[O-])cc1C1NN=C(c2cccc3ccccc23)S1` (stereo not drawn) yielded a viability of 81.9%. For `Clc1ccc(COn2c(-c3ccc(Cl)cc3Cl)nc3ncccc32)cc1`, the viability was 86%. For `Cc1cccc2nc(CSc3nc4[nH]ncc4c(=O)n3-c3cccc(Cl)c3)cc(=O)n12`, the viability was 76.9%. With `COc1ccccc1-n1nnnc1S(=O)(=O)Cc1ccc(Cl)cc1` the viability was 11.8% (active). Work on `Cc1c(C=O)c2ccccn2c1C(=O)c1ccncc1` yielded a viability of 97%. With `Cc1cc(-n2nc(C)cc2C)n2nc(C)c(-c3ccccc3)c2n1` the viability was 106%. `CC(C)(C)n1nnnc1C(c1ccc(F)cc1)N1CCN(Cc2ccc3c(c2)OCO3)CC1` (stereo not drawn) showed a viability of 89%. With `Cc1ccc(/C=N/NC(=O)C2=NNC(c3ccccc3)(c3ccccc3)C2)c(O)c1` the viability was 25.4% (active). Work on `OC(COc1ccccc1)Cn1cc(Br)cn1` (stereo not drawn) yielded a viability of 99.8%. With `O=S(=O)(NC1CCCCC1)c1ccc(F)c2ccccc12` the viability was 81.9%. Work on `COc1ccc(N(CC(=O)NC2CCCCC2)S(=O)(=O)c2c(C)[nH]c(=O)[nH]c2=O)cc1` yielded a viability of 96.7%. With `N#CCSc1nc2ccc(N3CCOCC3)cc2c(=O)n1CCc1ccccc1` the viability was 90.5%. Work on `CCCc1nc(NCc2ccc3c(c2)OCO3)c2nnn(Cc3ccccc3Cl)c2n1` yielded a viability of 73.6%. `CN(Cc1ccccc1)C(=O)COc1ccccc1` gave a viability of 98.7%. For `COc1ccc(-c2cc(C(F)(F)F)nc(S(C)(=O)=O)n2)cc1OC`, the viability was 13.2% (active). For `Cc1ccc2oc(=O)c3cnn(CC(=O)N(Cc4ccco4)C4CCCCC4)c3c2c1`, the viability was 84%. In the case of `CCc1nnc(NC(=O)CSc2nc3ccccc3c(=O)n2CCCOC)s1`, the viability is reported as 90.7%. With `OC(CN=c1sc2ccccc2n1CC(O)COc1ccccc1)COc1ccccc1` (stereo not drawn) the viability was 28.9% (active). `Cc1ccc(CNC(=O)C2CCCN2C(=O)NCc2ccccc2)cc1` (stereo not drawn) showed a viability of 102%. Compound `CCCOc1ccc(N2C(=O)CC(N(CCc3ccc(S(N)(=O)=O)cc3)C(C)=O)C2=O)cc1` (stereo not drawn) has a viability of 98%. `CC(C)(O)C(=O)NN(C(=O)c1ccccc1)c1cccc(Br)c1` gave a viability of 109%. Work on `Cc1noc(/C=C/c2ccco2)c1S(=O)(=O)N1CCC(C(=O)N2CCc3ccccc32)CC1` yielded a viability of 93.3%. With `Cc1ccc(C)c(NC2=NCC(=O)N2c2ccc3c(c2)OCCO3)c1` the viability was 103%. `Cc1ccc(NC(=O)CCN2CCc3ccccc3C2)cc1` showed a viability of 103%. With `O=C(NCc1ccccc1)C1CCCN(S(=O)(=O)c2cccs2)C1` (stereo not drawn) the viability was 93%. With `Cc1ccc(CNC(=O)CCNS(=O)(=O)c2cccc3nonc23)cc1` the viability was 95.1%. With `CC(C)c1cc(C(=O)O)n[nH]1` the viability was 90.3%. For `O=C(CO/N=C/c1ccccc1O)NNC(=O)c1ccccc1Cl`, the viability was 97.1%. `COc1ccc(Nc2ncc(C(=O)N3CCN(c4ccccc4OC)CC3)c3ccccc23)cc1` gave a viability of 62.2%. Work on `CCOC(=O)c1ccc(N2C(=O)CC(N(C)Cc3ccccc3)C2=O)cc1` (stereo not drawn) yielded a viability of 92.5%. Work on `COc1ccccc1C(=O)N1CC2(C)CC1CC(C)(C)C2` (stereo not drawn) yielded a viability of 94%. Work on `COc1ccccc1N1CCN(C(=O)CN(Cc2ccc(Cl)cc2)S(C)(=O)=O)CC1` yielded a viability of 109%. `CC(C)c1ccc(OCC(O)Cn2cnc3ccccc32)cc1` (stereo not drawn) gave a viability of 84.8%. In the case of `CCC1(C)Cc2c(sc3[nH]c(=S)n(Cc4ccccc4)c(=O)c23)CO1` (stereo not drawn), the viability is reported as 7% (active). Work on `CN=C1SC(CC(=O)Nc2ccc(C(=O)O)cc2)C(=O)N1C` (stereo not drawn) yielded a viability of 88%. For `CC(=O)c1cccc(NC(=O)Nc2ccc(C)cc2)c1`, the viability was 90%. `COC(=O)C(C(=O)Nc1cccc(C)n1)C1CCCCCC1` (stereo not drawn) gave a viability of 88.7%. For `CC(C)CCNc1nc(N2CCCC2)c2c(c1C#N)CCN(C)C2`, the viability was 2.55% (active). With `COc1ccc(N2CCN(Cc3ccc(Br)s3)CC2)cc1` the viability was 108%. Compound `Cc1ccc(C(CC(=O)O)Nc2nc(N3CCCCC3)nc(N3CCCCC3)n2)cc1` (stereo not drawn) has a viability of 99.9%. Work on `COc1ccc(-c2cc3nc(C)c(CCC(=O)NC(C)CCc4ccco4)c(C)n3n2)c(OC)c1` (stereo not drawn) yielded a viability of 88.3%. In the case of `CN(C)CCNC(CC(=O)Nc1ccc(Cl)c(Cl)c1)C(=O)O` (stereo not drawn), the viability is reported as 93.2%. With `COc1cccc2c1OCC1COc3c(c(=O)n(C)c(=O)n3C)C21` (stereo not drawn) the viability was 104%. `Cc1nc(-c2ccc(NC(=O)c3cccs3)cc2)cs1` gave a viability of 89.5%. `COc1nc(NC2CCCCC2)nc(N2CCCCCC2)n1` gave a viability of 77.8%. Compound `C=C(C)COc1ccc(-c2n[nH]c(C)c2-c2ccccc2)c(O)c1` has a viability of 54%. Work on `OC(COc1ccc2c(c1)CCC2)CN1CCN(c2cccc(Cl)c2)CC1` (stereo not drawn) yielded a viability of 83.9%. Work on `Cc1ccc(CN2CCN(/N=C/c3ccco3)CC2)c(C)c1` yielded a viability of 104%. `COCc1[nH][nH]c(=O)c1C=Nc1ccc(F)cc1F` gave a viability of 86.9%. `O=C(NCCN1CCOCC1)c1c(F)c(F)c(F)c(F)c1F` showed a viability of 94.7%. Compound `Cc1cc(C)cc(NC(=O)c2cccc(NC(=O)C3C4CC5OC(=O)C3C5C4)c2)c1` (stereo not drawn) has a viability of 92.7%. With `CCSc1nc(-c2ccc(OC)cc2)cc(-c2ccc(OC)cc2)c1C#N` the viability was 100%. For `COc1ccc(CCNC(=O)CN(c2ccccc2)S(C)(=O)=O)cc1OC`, the viability was 94.6%. Work on `c1ccc(-c2nc(NCc3ccco3)c3ccccc3n2)cc1` yielded a viability of 85.5%. `COc1ccc(-n2nnnc2SCc2nc(N)nc(N3CCOCC3)n2)cc1` showed a viability of 96.3%. `CC1(C)NC(=O)N(CCCCSc2ccc(Cl)cc2)C1=O` gave a viability of 97.1%. Work on `COc1cccc(NC(=O)CN(C)S(=O)(=O)c2ccc(C)cc2)c1` yielded a viability of 97.5%. `Cc1nc(NC(=O)CN(C)S(=O)(=O)c2ccc(Cl)cc2)sc1C` gave a viability of 101%. With `Cc1nc2c(-c3ccccc3)c(C)[nH]n2c(=O)c1Cl` the viability was 12% (active). Work on `CCOC(=O)c1cnc(SCC(=O)Nc2cccc(OC)c2)nc1N` yielded a viability of 93.3%. `Cc1[nH]n(-c2cccc(Cl)c2)c(=O)c1-c1ccc(Cl)cc1` gave a viability of 63.2%. With `CCCCCN1CC(O)=C(c2nc(-c3ccc(Cl)cc3)cs2)C1=N` the viability was 102%. `O=C(C(NS(=O)(=O)c1cccc2nsnc12)c1ccccc1)N1CCN(c2ccccc2)CC1` (stereo not drawn) showed a viability of 101%. In the case of `CC(C)Cc1nc(N2CCOCC2)c(C#N)c2c1CCC2`, the viability is reported as 103%. In the case of `COc1cccc(-c2nnc(NC(=O)c3ccc(S(=O)(=O)N(CC(C)C)CC(C)C)cc3)o2)c1`, the viability is reported as 23.6% (active). `CC(=O)Oc1ccc(C(C)=O)c2c1OCCO2` showed a viability of 82.4%. With `OCCNc1nc2ccccc2n1-c1ncnc2sc3c(c12)CCC3` the viability was 4.2% (active). With `CCNS(=O)(=O)c1ccc(NC(=O)Nc2cccc(C(F)(F)F)c2)cc1` the viability was 29.7% (active). In the case of `COc1cc(CC(=O)NCc2cccs2)cc(OC)c1OC`, the viability is reported as 98.3%. Work on `COn1c(=O)c(=O)n(OC)c2ccccc21` yielded a viability of 105%. `O=[n+]1c2c(n([O-])c3cc(Br)ccc31)CCC2` gave a viability of 94.2%. Work on `COC(=O)c1c(C)c(C)nc(N)c1C#N` yielded a viability of 104%. Work on `CCC1(C)Cc2c(sc3nc(SC)nc(N)c23)CO1` (stereo not drawn) yielded a viability of 93.2%. Compound `Cn1c(N)c(C(=O)COC(=O)C23CC4CC(CC(C4)C2)C3)c(=O)n(C)c1=O` has a viability of 99.2%.
